# According to PubChem BioAssay (NCI):
# “And” between values parts separate entries of the source, which are not always exact repeats. Equal values may be shown once. This is part of a sample that, as a whole, favours compounds with a hit. Of some 83,000 tested, about 20% had one in any assay.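 Plates (96-well) were seeded with cells, treated with compound at one concentration, and incubated for 48 hours before percent growth was determined.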 The source made the active and inactive calls. How the source made its calls: active means growth percent below 10; inactive means the rest.
# Test system: MDA-MB-468 breast
# Test: NCI-60 one-dose screen, 48 h (100 = growth as untreated, 0 = no growth, -100 = all killed)
# Conditions: 10 µM unless noted
row,Compound,growth
1,CCN(CC)CCNC(=O)c1c(C)[nH]c(/C=C2\C(=O)Nc3ccc(F)cc32)c1C,-56.4% (active)
2,O=C(c1ccccc1)C1(Br)CCCCC1,90.3% (inactive)
3,Oc1cccc2oc(=S)[nH]c12,105% (inactive)
4,COc1ccc(CNC(=O)C(O)C(Cc2ccccc2)NC(=O)c2[nH]c3ccccc3c(=O)c2C)cc1OC (stereo not given),102% (inactive)
5,O=C(CN(C1CCCCC1)C1CCCCC1)Nc1ccc(S(=O)(=O)c2ccc(NC(=O)CN(C3CCCCC3)C3CCCCC3)cc2)cc1,-55.1% (active)
6,Cc1cccc2c3c(sc12)C(c1ccc(F)cc1)C(C#N)=C(/N=C/c1ccc(Cl)cc1)O3 (stereo not given),36.2% (inactive)
7,COc1ccc(-n2c(SCc3n[nH]c(=S)o3)nc3ccc(Cl)cc3c2=O)cc1,82.6% (inactive)
8,O=C(Nc1ccc(NC(=O)c2cc(=O)[nH]c3ccccc23)cc1)Nc1cccc(Cl)c1,64.4% (inactive)
9,CC1CCN(S(=O)(=O)c2ncsc2-c2ccccc2)CC1,94.4% (inactive)
10,O=[N+]([O-])c1ccccc1Nc1ccc2ccccc2c1,80.4% (inactive)
11,CCOC(=O)c1c(C)nc2c(c1N)CC(=O)N2Cc1ccc(F)cc1,91% (inactive)
12,CCCCNC(=O)Oc1ccc2c(=O)c3sc4c(=O)c5ccccc5c(=O)c4c3c(=O)c2c1,-48.3% (active)
13,N/C(=N\c1nc2c(Cl)cc(Cl)cc2s1)C(Cl)(Cl)Cl,-48.6% (active)
14,CCOC(=O)/C=C/c1c(C)[nH]c(=O)[nH]c1=O,72.8% (inactive)
15,Cc1cc(O)c(=O)cc2c1C[C@H]1CC(C)(C)/C=C/C[C@]3(C)Oc4cc(=O)c(O)cc(C)c4C[C@H]3C[C@H](O)[C@@]1(C)O2,-16.7% (active) and -22.9% (active)
16,CCCCN(CCCC)CCCCCCCCC(O)c1cc2ccccc2c2ccccc12 (stereo not given),29.1% (inactive)
17,O=c1[nH]c(N2CCC(Cc3ccccc3)CC2)nc2sc3c(c12)CCCC3,104% (inactive)
18,CC(=O)NNC(=S)/N=C\C(C(=O)c1ccccc1)=C(/O)c1ccccc1,114% (inactive)
19,CCC(C)CC(C)C(=O)c1c(O)ccn(OC)c1=O (stereo not given),69.4% (inactive)
20,COc1ccc2ccccc2c1/C=N/N1CCCCC1,113% (inactive)

row,Compound,growth
1,O=S(=O)(NCCCNc1nccc(-c2[nH]c(-c3ccccc3)nc2-c2ccc(F)c(O)c2)n1)c1ccccc1,88.3% (inactive)
2,O=C(c1ccccc1)N(CCc1ccc(Cl)cc1)C(=S)N(C(=O)c1ccccc1)c1ccccc1,36% (inactive)
3,C=C1C(=O)O[C@H]2[C@H]1CC/C(C(=O)NCCOCCOCC(=O)Nc1ccc(OC)c(C(N)=O)c1O)=C\CC[C@@]1(C)O[C@@H]21,77.8% (inactive)
4,COCCN1CCN(Cc2ccc(-c3n[nH]c4c3C(=O)c3c(NC(=O)NN5CCOCC5)cccc3-4)cc2)CC1,-45.1% (active)
5,CC(=O)NC(CCc1ccc(Cl)c(Cl)c1)c1cccc(O)c(=O)c1 (stereo not given),-31.6% (active)
6,CCOC(=O)C1=C(C)NC(=O)NC1c1cccs1 (stereo not given),102% (inactive)
7,CC(C)(c1ccccc1)c1cc(O)c(C(C)(C)c2ccccc2)cc1O,26.4% (inactive)
8,COC(=O)c1nc(-c2ccccc2)oc1S(=O)(=O)N1CCN(c2cccc(Cl)c2)CC1,46.6% (inactive)
9,O=C(CN1C(=O)/C(=C/c2ccc(Cl)cc2)SC1=S)NCCCN1CCOCC1,94.3% (inactive)
10,COc1ccc(-c2cc(-c3ccccc3)nc(SCCCCCC(=O)NO)n2)cc1,64.8% (inactive)
11,CN(C)S(=O)(=O)n1cnc([C@@H]2[C@@H]3C(=O)OC[C@@H]3C[C@]23N=CN(Cc2ccccc2)C3=O)c1,97.2% (inactive)
12,O=C(/C=C/c1cccnc1)/C=C/c1cccnc1,-64.1% (active)
13,CC(=O)c1ccc2oc(=O)n(Cc3ccc(C#N)cc3)c(=O)c2c1,108% (inactive)
14,C=C1CC[C@H](C(C)C)[C@@H]2[C@H]1[C@H]1CC(=C)[C@@H](O)CC[C@@](C)(O)[C@@H]2O1,89% (inactive)
15,COC(=O)C(OC(C)=O)C(OC(C)=O)c1ccc(OC)c(OC)c1 (stereo not given),108% (inactive)
16,CC(O)(CO)c1ccccc1 (stereo not given),99.6% (inactive)
17,O=C(Cc1ccccc1Nc1c(Cl)cccc1Cl)NN1C(=O)/C(=C/c2ccc(Br)cc2)SC1=S,97% (inactive)
18,CCCCCCCCCCCC1=NCCCN1CCCC,101% (inactive)
19,COc1c(C(=O)/C=C/c2ccc(C)o2)c(O)cc2occc12,30.7% (inactive)
20,CC(C)=CC(=O)OCC(=O)O[C@@H]1C[C@]2(C(C)C)O[C@@]1(C)[C@@H]1CC[C@@H](C)[C@H]1[C@@H]2OC(=O)/C=C/c1ccccc1,64.3% (inactive)
